BAZ2B inh = blocks human BAZ2B | AlphaScreen BAZ2B-H3K14Ac peptide displacement | 360,000 tested, 4.4% active | Potency, µM (series often up to 114 µM), for the others: at the highest dose activity change, negative = inhibition, usual class: inhibitors | Q9UIF8 | AID 504333; note: potency is the fitted concentration of half-maximal effect; % is set by controls: 0 for no effect and ±100 for the full control effect; nearly all actives have a fitted effect of over 60% in size
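Protein-peptide AlphaScreen: BAZ2B 50 nM, b-H3K14Ac 50 nM, 1x PBS pH 7.4 + 0.01% Tween-20. Preincubation 30 min RT; cpd 30 min RT (top 110 uM); beads 20 min RT, light-protected.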
PLK1 PBD block = blocks phosphopeptide binding to human PLK1 polo-box domain. AID 720504. Plk1 PBD binding of FITC phosphopeptide, fluorescence polarization. Potency, µM, for inactives: max response, negative = inhibition, actives largely listed as inhibitors. 360,000 tested, 2.8% active. P53350; note: potency is the fitted concentration of half-maximal effect; series mostly up to about 57 µM; % is set by controls: 0 for no effect and ±100 for the full control effect; nearly all actives have a fitted effect of over 65% in size
G9a inh = G9a (human) methyltransferase inhibition | Q96KQ7 | G9a H3K9 monomethylation, AlphaScreen, 2 h | Potency, µM (doses to about 102 µM), inactives show at the highest dose activity, negative = inhibition, usual class: inhibitors | 350,000 tested, 8.8% active; note: potency is the fitted concentration of half-maximal effect; % is set by controls: 0 for no effect and ±100 for the full control effect; nearly all actives have a fitted effect of over 75% in size
Target sequence (Q96KQ7 913-1193 limits assumed): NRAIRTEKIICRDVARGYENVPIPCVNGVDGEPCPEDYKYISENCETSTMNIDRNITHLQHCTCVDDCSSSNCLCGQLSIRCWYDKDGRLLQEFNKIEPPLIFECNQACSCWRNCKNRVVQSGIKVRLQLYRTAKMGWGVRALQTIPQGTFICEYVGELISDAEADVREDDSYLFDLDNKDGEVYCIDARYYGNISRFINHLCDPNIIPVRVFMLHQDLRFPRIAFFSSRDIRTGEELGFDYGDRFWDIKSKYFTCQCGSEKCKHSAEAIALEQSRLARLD
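G9a (20 nM) was preincubated 15 min with compound, then reacted 2 h at room temperature with 500 nM biotin-H3K9 peptide and 20 µM SAM. Monomethyl-H3K9 detected by AlphaScreen using anti-H3K9me1 antibody.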
JMJD2A Tudor = blocks the human JMJD2A Tudor domain | 390,000 tested, 4.4% active | AID 504339 | AlphaScreen JMJD2A-Tudor / H3K4me3 peptide binding | O75164 | Potency, µM (highest dose often 114 µM), for the others: at the top dose activity change, negative = inhibition, actives largely listed as inhibitors; note: potency is the fitted concentration of half-maximal effect; % is set by controls: 0 for no effect and ±100 for the full control effect; nearly all actives have a fitted effect of over 50% in size
HP1b binding inh = inhibitors of HP1-beta chromodomain binding to methylated histone tails. AID 540317. AlphaScreen HP1-beta / biotin-H3K9me3 peptide binding. 390,000 tested, 0.56% active. Potency, µM (highest dose often 114 µM), for inactives: top-dose activity change, negative = inhibition, usual class: inhibitors; note: potency is the fitted concentration of half-maximal effect; nearly all actives have a fitted effect of over 70% in size
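HP1-beta protein (50 nM final) preincubated 30 min at room temperature with biotinylated H3(1-18)K9me3 peptide (50 nM) in PBS pH 7.4, 0.01% Tween-20, then compound added for 30 min. AlphaScreen streptavidin donor/nickel chelate acceptor beads (10 ug/mL final), 30 min dark, luminescence read.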
PI5P4K alpha inh = PI5P4K alpha (human) kinase inhibition | P48426 | PI5P4Kalpha enzyme, ADP-Glo luminescence, 60 min; hits give low values | max response, % | 330,000 tested, 1.2% active | AID 652105; active = max response of -50% or lower; inconclusive = between -30% and -50%; inactive = -30% or higher; note: value at the top dose of about 77 µM; % is set by controls: 0 for no effect and ±100 for the full control effect
Target sequence (P48426 whole entry, looked up): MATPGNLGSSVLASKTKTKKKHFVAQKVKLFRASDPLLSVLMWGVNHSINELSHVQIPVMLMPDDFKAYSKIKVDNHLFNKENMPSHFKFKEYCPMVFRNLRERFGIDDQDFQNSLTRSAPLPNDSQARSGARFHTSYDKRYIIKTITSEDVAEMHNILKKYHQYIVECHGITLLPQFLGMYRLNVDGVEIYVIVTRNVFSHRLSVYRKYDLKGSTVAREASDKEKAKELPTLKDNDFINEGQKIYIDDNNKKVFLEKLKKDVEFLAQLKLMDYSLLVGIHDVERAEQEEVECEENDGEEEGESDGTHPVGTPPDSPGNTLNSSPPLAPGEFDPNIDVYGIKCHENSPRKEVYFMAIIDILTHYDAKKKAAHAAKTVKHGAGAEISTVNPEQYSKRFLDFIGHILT
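Controls without substrate or without enzyme flank wells where PI5P4Kalpha converts substrate using 5 microM ATP (final). Incubation lasts 60 minutes at room temperature; ADP formed is read by ADP-Glo luminescence.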
* marks the source's active call; other numbers are inactive results; ? = inconclusive; nt = no result given; [ ] = another dose, or the depositor's remark. A selection: hits, their analogues and other compounds. The true share with any hit is near 12%. Unless noted, calls come from the whole dose curve; as a rule, active = well fitted curve in the direction sought with a large enough effect; inconclusive = small, poorly fitted or top-dose-only effect, or another doubt; inactive = no such curve, though single readings can be large; an effect the other way counts as inactive or inconclusive.

SMILES	BAZ2B inh	PLK1 PBD block	G9a inh	JMJD2A Tudor	HP1b binding inh	PI5P4K alpha inh
O=C(Cn1nc(-c2ccccc2)c2ccccc2c1=O)Nc1ccc(F)cc1	-3%	1%	?	-20%	12%	5
COc1cc(C(C2C(=O)CC(C)(C)CC2=O)C2C(=O)CC(C)(C)CC2=O)ccc1OC(C)=O	nt	?	nt	6%	47%	1
O=C(Nc1nccs1)[C@@H]1CCCN1S(=O)(=O)c1ccccc1F	7%	-11%	40µM*	1%	32%	-4
O=C(Nc1ccc(F)cc1)c1cccn1-c1nnc(N2CCCCC2)s1	-37%	nt	-13%[59 µM]	-19%	-15%	nt
Cc1c(-c2nnc(SCC(=O)Nc3ccc(Br)cc3)o2)nnn1-c1ccc(F)cc1	-2%	nt	13%[59 µM]	-8%	23%[57 µM]	nt
COC(=O)c1c[nH]c(=S)n1Cc1ccccc1	nt	-9%	nt	2.8µM*	18%[57 µM]	-4
CN(CC(=O)Nc1cccc(Cl)c1)S(=O)(=O)c1ccc2[nH]c3c(c2c1)CCCC3	-29%	nt	?	-36%	6%	nt
Nn1c(SC/C=C/c2ccccc2)nnc1-c1ccncc1	-7%	-11%	14µM*	?	20%	-6
CC(=O)Nc1ccc(C2C(=O)c3ccccc3C2=O)cc1	-36%	-8%	50µM*	-25%	-17%	-17
COc1ccc(-c2cc(C(F)(F)F)nc(SCC(=O)N(C)Cc3ccccc3)n2)cc1	10%	nt	76%[59 µM]	4%	57%	nt
Cc1ccc(OCCCN(C)C)c(Br)c1	79µM*	1%	?	3.2µM*	?	-6
Cn1c(SCC(=O)Nc2ccc3nc(SCC(=O)N4CCCC4)sc3c2)nnc1-c1ccc(N)cc1	?	?	10µM*	-23%	24%	?
Cc1ccc(C(=O)N2CCN(S(=O)(=O)N3CCCCCC3)CC2)cc1	2%	-2%	26%	4%	19%	-2
COCc1nnc(NC(=O)C2CC(=O)N(CCc3ccc(F)cc3)C2)s1 (stereo not drawn)	?	?	40µM*	-8%	-29%	-21
C=CCNCCCOc1ccc(Cl)cc1C(C)(C)C	40µM*	-2%	10µM*	4.5µM*	?	25
CN(C)S(=O)(=O)c1ccc(NC(=O)COc2ncnc3sccc23)cc1	-1%	-5%	10%	-8%	7%	-25
N#Cc1cccc(-c2nc3cnc(N4CCOCC4)nc3n(C3CC3)c2=O)c1	nt	nt	-5%[0.501 µM]	nt	nt	nt
Cc1ccccc1-c1ncnn1-c1sc2c(c1C#N)CCCCC2	-32%	nt	?	?	-20%	nt
COc1ccccc1C(=O)N1CCN(C2CCN(Cc3ccccc3)CC2)CC1	56µM*	-5%	10µM*	7.9µM*	?	-1
Cc1ccc(CCNC(=O)c2ccc(NC(=O)N3CCSc4ccccc43)cc2)cc1	2%	nt	-3%[59 µM]	0%	23%	nt
Cc1cccc(-n2c(-c3ccc(Br)o3)n[nH]c2=S)c1	nt	-14%	nt	79µM*	22%	-5
CCOC(=O)C1CCN(Cc2cn3c(-c4ccc(OC)cc4)nnc3s2)CC1	?	nt	13µM*	-24%	3%[57 µM]	nt
Cc1cc(/C=C2/NC(=O)NC2=O)c(C)n1-c1ccc(C#N)cc1	?	19µM*	?	-17%[11.4 µM]	-15%	?
O=C(N/N=C/c1coc2ccccc2c1=O)c1cc(O)cc(O)c1	-15%	-23%	2%	-9%	52%	-54*
O=S(=O)(c1ccc(=S)[nH]c1)N1CCOCC1	-5%	7.5µM*	?	11µM*	-19%	?
SMILES	BAZ2B inh	PLK1 PBD block	G9a inh	JMJD2A Tudor	HP1b binding inh	PI5P4K alpha inh
CNc1ncnc2ccc(-c3ccccc3C)cc12	nt	nt	0%[0.501 µM]	nt	nt	nt
CCN(CCCC(=O)c1ccc(F)cc1)CCc1ccccc1	0%	-3%	nt	-21%	75%	10
CCOC(=O)C(=NCCCN1CCOCC1)NNc1cccc(C(F)(F)F)c1	?	-13%	50µM*	-33%	-18%	7
CCOC(=O)c1sc(NC(=O)c2ccco2)c(C#N)c1C	-3%	?	45µM*	2%	-4%	-14
C=CCNC(=O)c1ccc(Cn2c(=S)[nH]c3cc4c(cc3c2=O)OCO4)cc1	-9%	-16%	12%[59 µM]	?	8%	nt
COc1cccc(CN(C(=O)c2ccco2)C2CCS(=O)(=O)C2)c1 (stereo not drawn)	1%	-15%	nt	-6%	26%	1
COc1ccc(N2CC(C(=O)N[C@@H](C)C(=O)NC3CCCC3)CC2=O)cc1 (stereo partly drawn)	1%	-11%	nt	-10%	17%	-1
CCOC(=O)c1ccccc1OCc1cc(C2Nc3ccccc3C(=O)N2c2cccc3ccccc23)ccc1OC (stereo not drawn)	nt	nt	nt	-3%[57.1 µM]	-8%[57 µM]	nt
CCOC(=O)C1=C(C(F)(F)F)Nc2ncnn2C1c1cccc(OC)c1OC (stereo not drawn)	2%	-5%	3%[59 µM]	-6%	33%	6
CN1C(=O)C(Cl)(Cl)C(=O)c2ccccc21	40µM*	12µM*	1µM*	28µM*	-14%	-89*
CCCN1CNc2c(c(=O)[nH]c(=S)n2CCC)C1	nt	nt	nt	-24%	20%	nt
S=c1[nH]nc(Cc2sc(-c3ccccc3)nc2-c2ccccc2)o1	?	-26%	28µM*	-32%	2%	-5
CCN(CC)CCOc1ccccc1C(C)=O	50µM*	-12%	11µM*	18µM*	?	-3
COc1cc(-c2nc3ncccn3c2Nc2ccc(C)cc2C)ccc1O	1%	nt	4%[59 µM]	-25%	20%	nt
COc1cccc2c1nc(C)c1cc(C)oc12	5%	-4%	9%[59 µM]	-19%	25%	4
CC(C(=O)Nc1ccc(F)c(Cl)c1)N1Cc2ccccc2C1=O (stereo not drawn)	1%	nt	6%[59 µM]	1%	20%	nt
Cc1c(NC(=O)c2ncn[nH]2)cccc1-c1nc2ccccc2s1	25µM*	-5%	?	?	-29%	-10
COc1ccc(CNc2nc(=S)[nH]c3cc(OC)c(OC)cc23)cc1	?	-9%	10µM*	?	28%	1
O=C(c1ccco1)N1CCN(S(=O)(=O)c2cccc([N+](=O)[O-])c2)CC1	4%	0%	20%[0.501 µM]	3%	?	-3
CC(=O)c1cccc(N=Nc2c(-c3ccccc3)[nH]n(-c3ccccc3)c2=O)c1	5µM*	24µM*	nt	?	14µM*	-2
CC(C)CN(C(=O)c1cccc([N+](=O)[O-])c1)c1c(N)n(CC(C)C)c(=O)[nH]c1=O	23%	4%	50µM*	6%	37%	-5

High-throughput results from PubChem BioAssay.
